# Test results as given in article PMC8384837, “Expanding the binding specificity for RNA recognition by a PUF domain”.
# Residue numbers refer to the chain shown, from its start.
# Legend:
# Assay in all cases: yeast three-hybrid, YBZ-1, SC-Leu-His + 0.5 mM 3-AT, 4 days
# Details in all cases: tags: N-Gal4 AD-HA kept; label: inside an RPR1-promoter hybrid RNA with tandem MS2 sites; ssRNA
# PUM1 PUF domain R3-APV = PUM1 PUF domain R3-APV (Homo sapiens, UniProt Q14671 828-1176, C935A;R936P;Q939V)
# Procedure, shortened: (§1)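 Pumilio-1 PUF domain libraries, randomized at the three base-contacting residues of each repeat, were co-expressed with matching RNA elements from a centromeric plasmid in strain YBZ-1, which carries a LexA–MS2 coat fusion and a HIS3 reporter. Transformants grew for four days on SC-Leu (input) or on SC-Leu-His + 0.5 mM 3-AT (selection), and the repeat regions were PCR-amplified and Illumina-sequenced. The interaction score is the log change in variant frequency from input to selection. That logarithm is base 2, with a pseudocount of 1 where a variant was absent.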
# PUM1 PUF domain R7-KRT = PUM1 PUF domain R7-KRT (Homo sapiens, UniProt Q14671 828-1176, S1079K;N1080R;E1083T)
# Procedure, shortened: as §1
# PUM1 PUF domain R8-KQR = PUM1 PUF domain R8-KQR (Homo sapiens, UniProt Q14671 828-1176, N1122K;Y1123Q;Q1126R)
# Procedure, shortened: as §1
# PUM1 PUF domain R1-KQN = PUM1 PUF domain R1-KQN (Homo sapiens, UniProt Q14671 828-1176, S863K;R864Q;Q867N)
# Procedure, shortened: as §1
# PUM1 PUF domain R4-SRW = PUM1 PUF domain R4-SRW (Homo sapiens, UniProt Q14671 828-1176, N971S;H972R;Q975W)
# Procedure, shortened: as §1
# PUM1 PUF domain R5-QRS = PUM1 PUF domain R5-QRS (Homo sapiens, UniProt Q14671 828-1176, C1007Q;Q1011S)
# Procedure, shortened: as §1
# PUM1 PUF domain R4-LGM = PUM1 PUF domain R4-LGM (Homo sapiens, UniProt Q14671 828-1176, N971L;H972G;Q975M)
# Procedure, shortened: as §1
# PUM1 PUF domain R6-WHG = target: T1, PUM1 PUF domain R6-WHG (Homo sapiens, UniProt Q14671 828-1176, N1043W;Y1044H;Q1047G)
# T1 sequence: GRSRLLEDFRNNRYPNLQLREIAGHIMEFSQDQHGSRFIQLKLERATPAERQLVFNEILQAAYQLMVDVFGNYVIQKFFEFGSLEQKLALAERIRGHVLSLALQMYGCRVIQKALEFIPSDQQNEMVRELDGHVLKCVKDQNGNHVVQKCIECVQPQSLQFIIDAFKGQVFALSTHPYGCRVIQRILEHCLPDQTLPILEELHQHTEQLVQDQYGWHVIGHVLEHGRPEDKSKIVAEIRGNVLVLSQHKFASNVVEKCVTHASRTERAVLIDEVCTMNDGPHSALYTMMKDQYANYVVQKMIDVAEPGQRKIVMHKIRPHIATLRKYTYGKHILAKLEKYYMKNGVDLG
# Procedure, shortened: as §1
# PUM1 PUF domain R6-RHQ = target: T2, PUM1 PUF domain R6-RHQ (Homo sapiens, UniProt Q14671 828-1176, N1043R;Y1044H)
# T2 sequence: T1 sequence with W216R, G220Q
# Procedure, shortened: as §1
# PUM1 PUF domain R1-SWK = PUM1 PUF domain R1-SWK (Homo sapiens, UniProt Q14671 828-1176, R864W;Q867K)
# Procedure, shortened: as §1
sequence,measurement,setting,value
GGCUAGAACUAGUGGAUCCCCCGGCGCCCGGCGGCUCGAGCCCGGGUAAGUGUAAUUAGUCUGCAUGCCGCCGGGCGCCAUGCCUGCAGGUCGACUCUAGAAAACAUG,binding signal,PUM1 PUF domain R3-APV,1.79 log2 enrichment (interaction score)
GGCUAGAACUAGUGGAUCCCCCGGCGCCCGGCGGCUCGAGCCCGGGUAAGUCUAAAUAGUCUGCAUGCCGCCGGGCGCCAUGCCUGCAGGUCGACUCUAGAAAACAUG,binding signal,PUM1 PUF domain R7-KRT,4.64 log2 enrichment (interaction score)
GGCUAGAACUAGUGGAUCCCCCGGCGCCCGGCGGCUCGAGCCCGGGUAAGUUUAAAUAGUCUGCAUGCCGCCGGGCGCCAUGCCUGCAGGUCGACUCUAGAAAACAUG,binding signal,PUM1 PUF domain R7-KRT,4.19 log2 enrichment (interaction score)
GGCUAGAACUAGUGGAUCCCCCGGCGCCCGGCGGCUCGAGCCCGGGUAAGCGUAAAUAGUCUGCAUGCCGCCGGGCGCCAUGCCUGCAGGUCGACUCUAGAAAACAUG,binding signal,PUM1 PUF domain R8-KQR,2.27 log2 enrichment (interaction score)
GGCUAGAACUAGUGGAUCCCCCGGCGCCCGGCGGCUCGAGCCCGGGUAAGUGUAAAUGGUCUGCAUGCCGCCGGGCGCCAUGCCUGCAGGUCGACUCUAGAAAACAUG,binding signal,PUM1 PUF domain R1-KQN,2.83 log2 enrichment (interaction score)
GGCUAGAACUAGUGGAUCCCCCGGCGCCCGGCGGCUCGAGCCCGGGUAAGUGUAAAUAGUCUGCAUGCCGCCGGGCGCCAUGCCUGCAGGUCGACUCUAGAAAACAUG,binding signal,PUM1 PUF domain R4-SRW,3.2 log2 enrichment (interaction score)
same,binding signal,PUM1 PUF domain R5-QRS,1.57 log2 enrichment (interaction score)
same,binding signal,PUM1 PUF domain R4-LGM,3.11 log2 enrichment (interaction score)
same,binding signal,PUM1 PUF domain R6-WHG,3.76 log2 enrichment (interaction score)
same,binding signal,PUM1 PUF domain R6-RHQ,5.04 log2 enrichment (interaction score)
same,binding signal,PUM1 PUF domain R3-APV,3.39 log2 enrichment (interaction score)
GGCUAGAACUAGUGGAUCCCCCGGCGCCCGGCGGCUCGAGCCCGGGUAAGUGUAUAUAGUCUGCAUGCCGCCGGGCGCCAUGCCUGCAGGUCGACUCUAGAAAACAUG,binding signal,PUM1 PUF domain R4-SRW,0.88 log2 enrichment (interaction score)
GGCUAGAACUAGUGGAUCCCCCGGCGCCCGGCGGCUCGAGCCCGGGUAAGUGUAAAUCGUCUGCAUGCCGCCGGGCGCCAUGCCUGCAGGUCGACUCUAGAAAACAUG,binding signal,PUM1 PUF domain R1-SWK,2.68 log2 enrichment (interaction score)
GGCUAGAACUAGUGGAUCCCCCGGCGCCCGGCGGCUCGAGCCCGGGUAAGUGUGAAUAGUCUGCAUGCCGCCGGGCGCCAUGCCUGCAGGUCGACUCUAGAAAACAUG,binding signal,PUM1 PUF domain R5-QRS,3.7 log2 enrichment (interaction score)
